# In PubChem BioAssay AID803 (The Scripps Research Institute Molecular Screening Center, 2007):
# In all, about 140,000 compounds went through this assay and about 680 (0.49%) were called active. The full list was thinned out, with actives kept by preference. Values without a mark were called inactive. No stated cut-off is given here; in the data, active means activation above about 5% (passing the limit was not always enough); inactive means the rest.
# Molecular target: Galanin receptor type 2 (Homo sapiens) (UniProt O43603)
# Sequence (O43603 whole entry, looked up): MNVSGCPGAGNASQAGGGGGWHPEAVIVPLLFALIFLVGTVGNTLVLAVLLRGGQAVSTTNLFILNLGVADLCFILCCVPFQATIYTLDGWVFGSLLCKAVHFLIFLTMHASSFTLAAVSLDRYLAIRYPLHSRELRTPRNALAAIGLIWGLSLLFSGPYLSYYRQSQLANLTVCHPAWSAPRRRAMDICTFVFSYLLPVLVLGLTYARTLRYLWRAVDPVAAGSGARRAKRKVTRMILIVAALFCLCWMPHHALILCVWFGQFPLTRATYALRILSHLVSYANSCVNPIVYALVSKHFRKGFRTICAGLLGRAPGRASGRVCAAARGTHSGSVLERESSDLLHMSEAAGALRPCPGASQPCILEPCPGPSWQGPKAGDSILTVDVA
# Assay: human galanin receptor 2 activators – cell-based, primary screen (AID 803);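 further: 0% = vehicle buffer wells and 100% = reference agonist at full effect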
# Conditions: GALR2-expressing cells, agonist activation read-out; at 5.6 µM; active compounds read high
row,SMILES,activation
1,CC(Sc1cccc[n+]1[O-])C(=O)Nc1cccc(S(=O)(=O)N2CCOCC2)c1 (stereo unspecified),-0.5%
2,CCOc1ccc2nc(SC(CC)C(=O)Nc3cc(C)on3)sc2c1 (stereo unspecified),-1.01%
3,COc1ccc(C(=O)Nc2ncc3c(n2)-c2ccccc2CC3)cc1,-1.58%
4,O=C(O)c1cccc(N2C(=O)Nc3ccccc3N2O)c1,-0.65%
5,COc1cccc(/C=N/Nc2ncc(C(F)(F)F)cc2Cl)c1O,0.04%
6,O=S(=O)(Nc1ccccn1)c1ccc(Oc2ccccc2)cc1,-1.45%
7,CCN(c1ccccc1)S(=O)(=O)c1ccc(C(=O)Nc2nccs2)cc1,-3.23%
8,CC(C)(C)c1ccc(C(=O)CSc2ncn[nH]2)cc1,-1.49%
9,Cc1nc2nc(SCC(=O)NCc3ccco3)nn2c(C)c1Cc1ccccc1,0.05%
10,C=CCn1c(N)c(C(=O)OCC(C)C)c2nc3ccccc3nc21,-3.82%
11,CC/C(C)=N/Nc1nc2sc3c(c2c(=O)[nH]1)CC(C)(C)OC3,25.2% (active)
12,CCOC(=O)c1c(C)c(C(=O)NCCc2ccc(S(N)(=O)=O)cc2)c(C)n1CC,-2.14%
13,O=c1cc(CO)oc(C(Nc2cccc([N+](=O)[O-])c2)c2ccccn2)c1O (stereo unspecified),0.7%
14,CC(=O)c1sc(N/N=C\c2ccc(C)cc2)nc1C,2.02%
15,CC(=O)NCCC(=O)Nc1nc(C)c(Cc2ccc3c(c2)OCO3)s1,-0.64%
16,COc1cccc(C(=O)c2cc3ccc(O)cc3oc2=O)c1,2.29%
17,Cc1cccc(OCC(O)Cn2c(=N)n(CCN3CCOCC3)c3ccccc32)c1 (stereo unspecified),-1.56%
18,CCCn1c(=O)c2c(C(F)(F)F)cc(-c3cccs3)nc2n(CCC)c1=O,6.87% (active)
19,Cc1csc(NC(=S)Nc2cccc(Cl)c2)n1,-0.28%
20,CC(Oc1ccccc1)C(=O)Nc1oc(-c2ccco2)c(-c2ccco2)c1C#N (stereo unspecified),-0.85%
21,CCc1ccc(-c2cc(C(=O)NN3CCN(C)CC3)c3ccccc3n2)cc1,0.42%

row,SMILES,activation
1,Cc1cc2c(C)nc(N/N=C/c3ccccc3)nc2o1,0.45%
2,Cn1nccc1CNC(=O)c1ccnn1C,-2.14%
3,C=CCn1c(CCNC(=O)c2cccs2)n[nH]c1=S,-1.14%
4,O=C(Nc1ccccc1F)c1ccccc1-c1ccc(C(F)(F)F)cc1,-0.53%
5,COC(=O)C1=CN(C)C=C(C(=O)OC)C1c1ccc(Cl)cc1Cl,7.44% (active)
6,CSc1ccc(/C=C/C(=O)NC23CC4CC(CC(C4)C2)C3)cc1,-1.84%
7,Cn1c(=N)n(CC(O)c2ccccc2)c2ccccc21 (stereo unspecified),-3.54%
8,CC(C)Cn1c(N)c(C(=O)NCc2cccs2)c2nc3ccccc3nc21,29.6% (active)
9,COc1ccc(NC(=O)CN2C(=O)C(c3ccccc3)=NC23CCCCCC3)cc1OC,-2.09%
10,CSc1nc(C)cc(SC(C(C)=O)C(=O)Nc2ccccc2)n1 (stereo unspecified),-0.36%
11,Cc1ccccc1C(CC(=O)c1cccs1)C(C#N)C#N (stereo unspecified),-0.23%
12,CC(C)(C)SCCNC(=O)c1cccc([N+](=O)[O-])c1,-0.73%
13,O=C1COc2ccc(NC(=O)N3CCN(c4ccc(F)cc4)CC3)cc2N1,12.7% (active)
14,CCC(C)NC(=O)c1c(N)n(/N=C/c2cccs2)c2nc3ccccc3nc12 (stereo unspecified),-0.44%
15,Fc1ccc(N2N=C(c3cccs3)CC2c2ccco2)c(F)c1 (stereo unspecified),10.4%
16,CC(C)(C)OC(=O)c1c(N)n(CCCN2CCCC2=O)c2nc3ccccc3nc12,3.75%
17,CCc1ccc(-c2nn(-c3ccccc3)cc2CSC(=N)N)cc1,5.34% (active)
18,O=C(NN1C(=O)C2C3C=CC(C3)C2C1=O)c1ccco1 (stereo unspecified),-0.17%
19,CCOc1ccc2nc(NC(=O)c3cc([N+](=O)[O-])ccc3N3CCOCC3)sc2c1,-0.53%
20,COc1ccc(C(=O)n2nc(-c3ccc(C)cc3)nc2N)cc1OC,-1.18%
21,CCOc1ccccc1NC(=O)CCc1ccc(C)o1,-0.84%

row,SMILES,activation
1,CCOC(=O)Cc1csc(NC(=O)C(C)(C)C)n1,6.79% (active)
2,Cc1ccc(C(=O)NC(=S)NCCN2CCOCC2)cc1,-1.71%
3,COC(=O)c1ccc(NC(=O)Nc2ccc(C)cc2)cc1,-1.78%
4,CCCc1cc(=O)[nH]c(SCC(=O)N2CCN(S(=O)(=O)c3ccc(C)cc3C)CC2)n1,2.71%
5,Cc1ccc(-c2cc(C(=O)NCc3cn(C)nc3C)c3cc(Br)ccc3n2)cc1,5.13% (active)
6,CCOc1ccc(C(O)Cn2c(=N)n(CCN3CCCCC3)c3ccccc32)cc1 (stereo unspecified),25.8% (active)
7,O=C(COC(=O)Cn1cnc2ccccc2c1=O)NCC12CC3CC(CC(C3)C1)C2,-1.72%
8,CN(C(=O)CSc1nnc(-c2n[nH]c3ccccc23)o1)c1ccccc1,0.05%
9,COc1ccc(C(=O)Cn2nnc(-c3ccc(N4CCOCC4)cc3)n2)cc1OC,-0.59%
10,O=C(NCC1CCCO1)/C(=C/c1ccc(Cl)cc1)NC(=O)c1ccccc1 (stereo unspecified),-1.2%
11,OC(COCC1COc2ccccc2O1)CN1CCN(c2ccc(F)cc2)CC1 (stereo unspecified),-0.37%
12,C=CCOc1nc2c(c(=O)n(C)c(=O)n2C)n1Cc1ccc(Cl)cc1Cl,1.61%
13,Cc1ccc(S(=O)(=O)N2CCN(CC(=O)N/N=C/c3cc([N+](=O)[O-])ccc3Cl)CC2)cc1,-0.78%
14,CCC(=O)Nc1c(S(=O)(=O)c2ccccc2)c2nc3ccccc3nc2n1Cc1ccccc1,2.15%
15,CCCCn1c(O)c(N=NC(=O)Cn2c(C(F)(F)F)nc3ccccc32)c2ccccc21,-0.64%
16,CCc1nnc(NC(=O)C2CC(=O)N(c3ccc4c(c3)OCCO4)C2)s1 (stereo unspecified),0.1%
17,COCC(=O)N=Nc1c(O)[nH]c2ccccc12,-0.5%
18,CNC(=S)NNC(=O)c1sccc1OCc1ccccc1,-1.56%
19,O=C(NC(=S)Nc1ccc(NC(=O)c2cccs2)cc1)c1ccc([N+](=O)[O-])cc1,13.8% (active)
